Reference: ChEMBL document CHEMBL3988442, “University of Dundee, Small-Polar-MMV Screening Library” (2021)
About 13,000 (27%) of roughly 48,000 compounds showed an effect of 50% or more. Some of the results follow.

Test system: Wolbachia pipientis
Experiment: Anti-Wolbachia Cell-Based Screen
Assay type: functional
Design: scale not given: in the data most compounds retested in dose-response had high values
Conditions: 5 µM

Row | Structure (SMILES) | Percent Effect
1 | CC(C)NC(=O)CN(C)C(=O)c1c(Br)c2ccccc2n1C | -8.15%
2 | CCc1cc(N2CCC(NC(=O)CCC3CCCO3)CC2)ncn1 (stereo not drawn) | -4.201%
3 | CCOCC1CN(C(=O)N(C)C)Cc2nn(C)cc21 (stereo not drawn) | -8.201%
4 | Cc1cc(CN2C[C@H]3CCC[C@@]3(COCC(=O)N3CCCC3)C2)no1 | -8.943%
5 | Cc1cnccc1-n1nc(C(C)C)nc1CCN(C)S(C)(=O)=O | -12.77%
6 | COCCN(C)CCN1CC2(CCN(C3CCSC3)CC2)OC1=O (stereo not drawn) | -12.17%
7 | Cc1cc(C(=O)Nc2ccc(N3CCCC3)cn2)ccc1-n1cncn1 | -6.985%
8 | O=C(NCc1ccc2c(c1)OCCO2)N1CCC(CO)CC1 | -3.134%
9 | COC(=O)c1cccc(CNC(=O)CCC(F)(F)F)c1 | -15.88%
10 | Cc1cc(CN[C@@H](Cc2ccccc2)C(N)=O)c(C)s1 | -7.626%
11 | CC1CN(Cc2ccccc2)CCCN1CCCS(C)(=O)=O (stereo not drawn) | -4.156%
12 | CCCC1CCN(C(=O)c2coc(COc3ccc(OC)cc3)n2)C1 (stereo not drawn) | 13.18%
13 | CCOc1ncccc1NC(=O)N1CCc2ccccc2C1 | -0.7073%
14 | Cc1ccc(CN2C[C@@H]3[C@@H](C(=O)NCC(C)C)CCS(=O)(=O)[C@@H]3C2)cc1.O=C(O)C(F)(F)F | 114.4%
15 | O=C(O)C(F)(F)F.O=C(O)C(F)(F)F.O=C1COC2(CCN(Cc3ccncc3)CC2)CN1c1ccccc1 | 106.6%
16 | CCC[C@@H]1CN(Cc2cc(OC)c3c(c2)OCO3)C[C@H]1C(=O)O | 0.814%
17 | CSc1nnc(CC2CCN(C(=O)Cc3ccncc3)CC2)n1C | -0.6807%
18 | Cc1nnc(NCc2ccccc2Cl)c(C#N)c1C | 4.284%
19 | CC(C)c1nn(C)c(N(C)C)c1CNC1CCN(C2CC2)CC1.Cl | -24.68%
20 | O=C1CC(NCc2cnc(-c3cccs3)nc2)CN1c1ccccc1 (stereo not drawn) | 9.928%
21 | CN1CCN(C[C@@H]2OC[C@H]3CN(Cc4ccsc4)CC[C@H]32)CC1.O=C(O)C(F)(F)F.O=C(O)C(F)(F)F.O=C(O)C(F)(F)F | -2.359%
22 | CC(C)N(C)C(=O)C1CCN(Cc2cc3c(cc2O)CCC3)CC1 | 3.726%
23 | O=C(Cc1ccccc1C(F)(F)F)N1CCC2(CC1)OCCCC2O (stereo not drawn) | 121.4%
24 | COCC(=O)NCc1cc(=O)n2c(n1)CN(Cc1ccoc1)CCC2 | 84.57%
25 | N#Cc1ccc(N2CCN(c3nccs3)CC2)nc1 | -4.592%

Row | Structure (SMILES) | Percent Effect
26 | Cn1cc(CN2CCCN(C(=O)c3cc(Cl)cn3C)CC2)cn1 | -17.2%
27 | COc1ccc(-c2cc(C3CCCNC3)ccn2)cc1.Cl (stereo not drawn) | 198.3%
28 | O=C(c1cccnc1O)N(Cc1cccs1)CC1CCCO1 (stereo not drawn) | -28.97%
29 | CNc1cc(-c2nc(CCN3CCCC3=O)no2)ccn1 | 8.6%
30 | CCOc1c(Cl)cc(/C=C/c2ncc(C(=O)O)s2)cc1OC | 82.8%
31 | O=C(c1nc2c(s1)CCCN2C(=O)C1CC1)N1CCCC1 | 12.54%
32 | Cc1ccc(CN2CC[C@H]3C(=O)N(c4cccnc4)CCO[C@H]3C2)o1 | -2.706%
33 | CCn1nc(C)c(CN(Cc2ccccn2)Cc2ccccc2Cl)c1C | 105.5%
34 | Cc1nc(C)n(C2CCCN(C(=O)CCCn3ccnc3)C2)n1 (stereo not drawn) | -10.35%
35 | CCCc1nnc(N2CCC(C3CCN(C)CC3)CC2)o1 | -0.3277%
36 | NC(=O)c1nc2c(s1)CCN(C(=O)Nc1ccccc1)CC2 | 118.3%
37 | Cc1ccc(N2CCCC(c3[nH]ncc3Cc3ccccc3)C2)nn1 (stereo not drawn) | 26.61%
38 | CSc1ccc(CN2CCC(CCC(=O)Nc3ccccc3)CC2)cc1 | 8.024%
39 | Cl.O=C(C1CCC1)N1C[C@@H](c2ccsc2)[C@@H]2CN(C3CCCC3)CC[C@@H]21 | 127.5%
40 | CNc1cc(C(=O)N2CCCCC2CCn2ccnc2C)ccn1 (stereo not drawn) | 14.21%
41 | Cc1cnc(N2C[C@@H]3[C@@H](C2)OCC(=O)N3C)nc1 | -11.2%
42 | CCCc1nnc2sc(C3CCN(C4CCN(C)CC4)CC3)nn12 | 110.3%
43 | CCN1CCN(c2ccc(CNC(=O)c3ccc(Cl)o3)cn2)CC1 | 4.733%
44 | CCS(=O)(=O)c1ccc2c(c1)OCCO2 | -1.362%
45 | O=C(NCC1CCCO1)c1nc2c(s1)CCCN2CC1CC1 (stereo not drawn) | 97.2%
46 | Nc1ccc(-c2ccc(F)cc2Cl)cn1 | -14.84%
47 | Cc1cc(C(N)=O)ccc1NC(=O)N1CCN(c2cccs2)CC1 | 1.471%
48 | COCCCNc1c(-c2ccc(C)cc2)c(=O)c1=O | 103%
49 | O=S(=O)(NCC1(O)CCOc2ccccc21)c1cccs1 (stereo not drawn) | -3.854%
50 | CC(C)c1nc(CN2CCN(Cc3ccccn3)CC2)cs1 | -4.826%

Row | Structure (SMILES) | Percent Effect
51 | CC(=O)Nc1nc(C2CCN(C(C)C)CC2)cs1 | 119.6%
52 | O=C(C1CCCOC1)N(CC(F)F)c1cccc(Cl)c1 (stereo not drawn) | -10.1%
53 | CC(C)NC(=O)CN1CCC2(CC1)OCCO2 | -0.8474%
54 | CN(C)c1ccc(CCNC(=O)C2CCC(=O)N(C3CCCC3)C2)cc1 (stereo not drawn) | -1.429%
55 | Cc1ccc(N2Cc3cnn(Cc4ccc(F)cc4)c3C2)nn1 | 30.55%
56 | O=C(Nc1ccc(F)cc1)C1CNCCN1C(=O)CSc1ccncc1 (stereo not drawn) | -2.751%
57 | COCc1noc(C2(c3ccc(OC)cc3)CCOCC2)n1 | -14.42%
58 | c1ccc(-c2nnc(N3CCCC4(CCOC4)C3)s2)cc1 (stereo not drawn) | 56.2%
59 | Cc1noc(C)c1CN1CCC2(CC1)NC(=O)CC2c1cnn(C)c1 (stereo not drawn) | 100%
60 | CCC(=O)Nc1ncn(Cc2cccnc2)n1 | 8.509%
61 | Cc1cccc(-c2nc(CN3CCc4cnc(C)nc4C3)no2)c1 | 0.7919%
62 | Cc1noc([C@H]2C[C@@H]3CCN(C(=O)c4cccn4C)C[C@H]3O2)n1 | 59.05%
63 | CNS(=O)(=O)c1ccc(CN2CCCN(Cc3ccncc3)CC2)cc1 | 21.96%
64 | CSCc1ccc(N2CCC(C(O)Cc3ccccc3)CC2)nc1 (stereo not drawn) | 26.16%
65 | CCS(=O)(=O)N1C[C@@H](c2cc(O)nc(C)n2)[C@H](c2ccccc2F)C1 | 95.46%
66 | CC(=O)N1[C@H](Cn2cncn2)C[C@@H]2CN(c3ccc(C)nn3)CC[C@@H]21 | 0.7192%
67 | Cc1cc(CNC(=O)NCC(O)c2cccc(C(F)(F)F)c2)no1 (stereo not drawn) | -1.276%
68 | CCc1c(C(=O)NC2CCS(=O)(=O)C2)cnn1-c1ccc(F)cc1 (stereo not drawn) | 9.191%
69 | O=C(O)c1cccnc1CN1CCCCC1CCc1cccc(O)c1 (stereo not drawn) | 117.3%
70 | CN1CCN(C2CCN(CCOc3cccc(F)c3)CC2)C1=O | 93.98%
71 | Cn1cc(CNC2CCS(=O)(=O)C2)c(-c2cc3ccccc3o2)n1 (stereo not drawn) | -8.31%
72 | Cc1ccc(CC(=O)N2CCn3cc(Cn4cncn4)nc3C2)cc1 | 8.244%
73 | NC(=O)C1CCN(C(=O)NCc2ccc(-c3ccn[nH]3)cc2)CC1 | 110.5%
74 | Cc1noc(CCNS(=O)(=O)N2CCCC2c2ccco2)n1 (stereo not drawn) | -8.363%
75 | O=C(CNc1ccc(F)cc1OCC(F)(F)F)NCc1ccco1 | -21.13%

Row | Structure (SMILES) | Percent Effect
76 | Cc1cnn(CC2CCCN2C(=O)c2cccnc2N(C)C)c1 (stereo not drawn) | -3.738%
77 | CC(C)N(CC(N)=O)Cc1cccc(C(F)(F)F)c1 | -6.914%
78 | Cc1ccc(C(C)NCc2cn(CCC(N)=O)c3ccccc23)cc1C (stereo not drawn) | -0.5436%
79 | CS(=O)(=O)Cc1ccc(Cl)c(NCc2noc(C3CC3)n2)c1 | -7.665%
80 | Cc1ccc2nc(C(=O)N3CCC(CCn4cccn4)CC3)cn2c1 | -8.837%
81 | CN(C)CCN1CCC2(CC1)CN(Cc1cccnc1)C(=O)CO2.O=C(O)C(F)(F)F.O=C(O)C(F)(F)F.O=C(O)C(F)(F)F | 106.6%
82 | CN1CCN(Cc2ccccc2Oc2ccc(C(N)=O)cn2)CC1 | -9.578%
83 | CCc1nc(CN(C)C2CCN(CC(=O)N3CCOCC3)C2)no1 (stereo not drawn) | 114.4%
84 | CSc1nsc(NC(=O)N2CCc3ccccc3C2)n1 | 111%
85 | CC(=O)N1CCC1c1cc(NC2CCOCC2)nc(C)n1 (stereo not drawn) | 79.3%
86 | CCn1nc(C)c(CNC(=O)c2cn(CCC3CCCCN3)nn2)c1C (stereo not drawn) | -6.64%
87 | CN(C)C(=O)CO[C@H]1CN(Cc2ccc(F)cc2)[C@@H]2CCCO[C@H]12.O=C(O)C(F)(F)F | -2.214%
88 | CC(C)C[C@@H]1N[C@H](C(=O)NCC2CC2)Cc2c[nH]c3cccc1c23 | 1.644%
89 | Cc1cnn(CCC(=O)N2CCC3(CCC(=O)N(CC4CC4)C3)CC2)c1 | 86.63%
90 | COc1ccc(CN2CCCn3cnc(COC(C)C)c3C2)cc1.O=C(O)C(F)(F)F | 23.92%
91 | Cc1nn(-c2ccccc2)nc1C(=O)NCC(c1ccsc1)N(C)C (stereo not drawn) | -0.008163%
92 | COc1cccc(CNc2cnn(CC(F)F)c2)c1 | 110.9%
93 | CNC(=O)Cc1ccc(NC(=O)NCc2nc(C)sc2C)cc1 | 5.733%
94 | CC1(C)OCC(CNC(=O)c2cnn(-c3ccc(Cl)cc3)c2N)O1 (stereo not drawn) | -2.312%
95 | CN(Cc1ccco1)C[C@H]1OC[C@@H]2CCN(Cc3ccsc3)C[C@@H]21.O=C(O)C(F)(F)F.O=C(O)C(F)(F)F | -7.864%
96 | Cc1noc(C)c1-c1nc(C2CCCN(C(=O)CN)C2)ccc1CO (stereo not drawn) | 107.5%
97 | Cc1ccc(C(=O)N2CC3(CCCCC3)c3cc(C(=O)O)ccc32)cn1.O=C(O)C(F)(F)F | -4.08%
98 | Cc1nc(CN2CCc3ncnc(-c4cccnc4)c3CC2)cs1.O=C(O)C(F)(F)F.O=C(O)C(F)(F)F | 101.9%
